As usually defined, the inhibition is the change of the read-out against control, counted positive when it falls.

Assay [1] in a line: antimalarial activity against Dd2 strain (AID 2302;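 active = growth inhibition above 50% at the single 2 µM test dose, taken to imply half-maximal potency below 2 µM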;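 also: 0% = DMSO untreated growth and 100% = chloroquine plus artemisinin killed control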). The following applies: P. falciparum Dd2 in RBCs, LDH growth readout, 72 h; at 2 µM; hits give high values.
A short description of assay [2]: human hepatoma cell viability loss – ATP luminescence, cytotoxicity control for P. falciparum antimalarial project, primary screen (AID 2303;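 active = inhibition above 50%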;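 also: 0% = DMSO wells and 100% = digitonin-killed cells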). The following applies: HepG2 viability, 24-48 h, at 10 µM, hits give high values.
The target in assay [3] is L-lactate dehydrogenase (Plasmodium falciparum (isolate CDC / Honduras)) (UniProt Q27743). Kind of assay: PfLDH activity inhibition – cell lysate, 3D7 strain, counter-screen for P. falciparum growth inhibition project (AID 2304).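 Also: 0% = vehicle and 100% = reference inhibitor.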 The following applies: P. falciparum 3D7 crude extract, LDH APAD/NBT absorbance; at 2 µM; hits give high values. On the technique in general: Counterscreens check selectivity or assay interference.

The nature of assay [4]: inhibition of 3D7 malaria parasite growth – strain 3D7 (AID 2306).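 Also: 0% = DMSO wells and 100% = chloroquine plus artemisinin control wells.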 The following applies: P. falciparum 3D7 erythrocytic growth, LDH absorbance, 72 h; at 2 µM; hits give high values.
Assay [5] addresses Calcium-dependent protein kinase 1 (Plasmodium falciparum (isolate 3D7)) (UniProt P62344). Kind of assay: PfCDPK1 kinase inhibitors, biochemical, TCAMS library (AID 1159585; cut-off not given, nearly all actives have IC50 up to about 0.98 µM;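 also: inhibitors leave more ATP so luminescence rises with inhibition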). The following applies: recombinant PfCDPK1, Kinase-Glo ATP depletion luminescence. A general note: In Kinase-Glo more light means more ATP remaining.
Assay [6] deals with Plasmodium falciparum protein kinase 6 (PK6, PF3D7_1337100) (UniProt Q8IDW1). Kind of assay: PfPK6 kinase inhibitors, biochemical, TCAMS library (AID 1159586). The following applies: recombinant PfPK6, Kinase-Glo ATP depletion luminescence.
Assay [7] has as its target Protein kinase 7 (PK7), Plasmodium falciparum 3D7 (PF3D7_0213400) (UniProt Q7YTF7). The assay is described as follows: inhibition of Plasmodium PK7 catalytic activity – biochemical, TCAMS antimalarial set, Kinase-Glo luminescence (AID 1159587). The following applies: recombinant PfPK7, Kinase-Glo ATP depletion luminescence.
Assay [8] deals with Calcium-dependent protein kinase 4 (Plasmodium falciparum (isolate 3D7)) (UniProt Q8IBS5). Kind of assay: PfCDPK4 kinase inhibitors, biochemical, TCAMS library (AID 1159588; cut-off not given, nearly all actives have IC50 up to about 0.91 µM). The following applies: recombinant PfCDPK4, Kinase-Glo ATP depletion luminescence.

Unmarked numbers belong to inactive results. For some of these results: Measured potencies and affinities stand elsewhere. Active and inactive are the calls of the source. Unless noted, no rule for the calls is given here.

Chain of Protein kinase 7 (PK7), Plasmodium falciparum 3D7 (PF3D7_0213400) (Q7YTF7 1-343): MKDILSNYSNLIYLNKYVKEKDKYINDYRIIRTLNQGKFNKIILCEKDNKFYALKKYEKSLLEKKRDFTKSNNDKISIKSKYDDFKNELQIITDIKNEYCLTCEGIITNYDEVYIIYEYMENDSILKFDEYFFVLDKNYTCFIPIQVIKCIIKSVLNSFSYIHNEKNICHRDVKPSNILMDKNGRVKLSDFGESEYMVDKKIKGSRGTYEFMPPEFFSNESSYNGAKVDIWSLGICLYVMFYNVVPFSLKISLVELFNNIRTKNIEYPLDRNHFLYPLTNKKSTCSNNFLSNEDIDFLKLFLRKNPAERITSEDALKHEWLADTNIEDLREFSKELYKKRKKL
Chain of Calcium-dependent protein kinase 4 (Plasmodium falciparum (isolate 3D7)) (Q8IBS5 whole entry, looked up): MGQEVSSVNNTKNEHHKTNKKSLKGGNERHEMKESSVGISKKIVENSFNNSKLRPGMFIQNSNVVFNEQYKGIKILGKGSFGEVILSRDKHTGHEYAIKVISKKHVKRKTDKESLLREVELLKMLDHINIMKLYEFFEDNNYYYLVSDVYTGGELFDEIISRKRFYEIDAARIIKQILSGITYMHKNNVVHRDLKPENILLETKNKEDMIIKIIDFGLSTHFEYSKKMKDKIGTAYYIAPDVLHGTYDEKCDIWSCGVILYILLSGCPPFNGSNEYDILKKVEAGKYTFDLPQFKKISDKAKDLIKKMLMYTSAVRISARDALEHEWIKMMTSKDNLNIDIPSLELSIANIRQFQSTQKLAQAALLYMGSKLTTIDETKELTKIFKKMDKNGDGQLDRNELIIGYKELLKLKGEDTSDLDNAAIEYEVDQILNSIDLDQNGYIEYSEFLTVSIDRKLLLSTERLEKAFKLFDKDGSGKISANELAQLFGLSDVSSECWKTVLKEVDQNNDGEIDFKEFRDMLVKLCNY
Chain of Calcium-dependent protein kinase 1 (Plasmodium falciparum (isolate 3D7)) (P62344 whole entry, looked up): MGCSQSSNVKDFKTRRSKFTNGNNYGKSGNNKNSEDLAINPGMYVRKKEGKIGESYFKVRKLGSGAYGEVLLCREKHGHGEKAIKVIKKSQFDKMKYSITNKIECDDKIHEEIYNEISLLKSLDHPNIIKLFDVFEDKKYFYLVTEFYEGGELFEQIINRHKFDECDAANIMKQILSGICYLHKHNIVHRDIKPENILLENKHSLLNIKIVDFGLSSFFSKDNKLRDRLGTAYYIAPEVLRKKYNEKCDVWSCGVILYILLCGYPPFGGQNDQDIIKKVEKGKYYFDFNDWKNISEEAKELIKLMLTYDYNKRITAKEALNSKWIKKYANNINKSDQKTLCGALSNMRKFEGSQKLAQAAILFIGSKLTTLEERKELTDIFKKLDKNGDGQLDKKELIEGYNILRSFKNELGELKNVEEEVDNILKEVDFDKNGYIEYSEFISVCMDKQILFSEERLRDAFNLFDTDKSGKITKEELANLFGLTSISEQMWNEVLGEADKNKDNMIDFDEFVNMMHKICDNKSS
Chain of L-lactate dehydrogenase (Plasmodium falciparum (isolate CDC / Honduras)) (Q27743 whole entry, looked up): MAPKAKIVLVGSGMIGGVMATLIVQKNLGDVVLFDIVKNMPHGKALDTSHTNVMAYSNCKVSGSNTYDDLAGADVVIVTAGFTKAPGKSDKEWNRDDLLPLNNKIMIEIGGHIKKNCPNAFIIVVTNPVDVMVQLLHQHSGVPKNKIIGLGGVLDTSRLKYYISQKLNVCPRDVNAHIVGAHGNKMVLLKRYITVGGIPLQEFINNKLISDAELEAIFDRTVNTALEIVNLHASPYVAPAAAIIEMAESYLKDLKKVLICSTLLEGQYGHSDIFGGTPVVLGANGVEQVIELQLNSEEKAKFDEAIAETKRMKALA
Chain of Plasmodium falciparum protein kinase 6 (PK6, PF3D7_1337100) (Q8IDW1 1-305): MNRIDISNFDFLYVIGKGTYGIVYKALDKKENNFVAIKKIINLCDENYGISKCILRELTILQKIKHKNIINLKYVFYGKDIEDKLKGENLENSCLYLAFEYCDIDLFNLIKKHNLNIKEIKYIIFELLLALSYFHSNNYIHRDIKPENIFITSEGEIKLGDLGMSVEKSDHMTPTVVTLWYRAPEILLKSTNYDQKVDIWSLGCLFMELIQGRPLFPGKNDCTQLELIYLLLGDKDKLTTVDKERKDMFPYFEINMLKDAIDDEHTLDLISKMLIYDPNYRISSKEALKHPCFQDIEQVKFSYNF

In the case of `CCCc1cccc(OC)c1OCCCON1C(N)=NC(N)=NC1(C)C`, the growth inhibition is 97% (active) in assay [1] and 94% (active) in assay [4]. For the same compound, the values for the inhibition in assay [2] and in assay [3] were 65% (active) and 5%, respectively. The outcome in assay [5], in assay [6], in assay [7] and in assay [8] was inactive.
Turning to `CCC[C@@H]([C@@H](CC1CCC(C)CC1)C(=O)N[C@@H](CO)C(=O)Nc1nccs1)N(O)C=O` (stereo not given in full), the growth inhibition in assay [1] is 84% (active); in assay [4] it was 100% (active). The values for the inhibition in assay [2] and in assay [3] were 0% and -2%, respectively. For the same compound, the result in assay [5], in assay [6], in assay [7] and in assay [8] was inactive.
Take `COc1cccc(-c2ccc3c(-c4ccc(F)cc4)cnc(N)c3c2)c1`: the values for the growth inhibition in assay [1] and in assay [4] were 70% (active) and 100% (active), respectively. In addition, the inhibition in assay [2] is 27%; in assay [3], -2%. Moreover, the result in assay [5], in assay [6], in assay [7] and in assay [8] was inactive.
For `CCc1cccc(OCCCON2C(N)=NC(N)=NC2(C)C)c1`, the growth inhibition in assay [1] is 94% (active); in assay [4], 95% (active). Moreover, the inhibition in assay [2] was 63% (active); in assay [3], 5%. The result in assay [5], in assay [6], in assay [7] and in assay [8] was inactive.
In the case of `Cc1ccc(Nc2nc(NN=Cc3cccc(O)c3)nc(Nc3ccc([N+](=O)[O-])cc3)n2)cc1C`, the growth inhibition in assay [1] was 69% (active); in assay [4], 101% (active). Moreover, the inhibition is -2% in assay [2] and 5% in assay [3]. The outcome in assay [5], in assay [6], in assay [7] and in assay [8] was inactive.
As to `CCOc1ccc(C2CCN(CCCCNC(=O)c3ccc(NC(=O)c4ccc(Cl)cc4)cc3)CC2)c(CC)c1`, the growth inhibition is 64% (active) in assay [1] and 100% (active) in assay [4]. For the same compound, the inhibition in assay [2] is 44%; in assay [3], -4%. In addition, the outcome in assay [5], in assay [6], in assay [7] and in assay [8] was inactive.
With `COc1ccc(CCN(C)CCCOc2ccc(NC(=O)COc3cccc4sc5ccccc5c(=O)c34)cc2)cc1OC`, the growth inhibition in assay [1] was 90% (active); in assay [4] it was 94% (active). The inhibition in assay [2] was 99% (active); in assay [3], 1%. The outcome in assay [5], in assay [6], in assay [7] and in assay [8] was inactive.
Turning to `COc1ccc2nccc(NCC3(O)CCN(CC(O)c4ccc5c(c4)NC(=O)CS5)CC3)c2n1` (stereo not given), the growth inhibition in assay [1] was 3%; in assay [4], 100% (active). For the same compound, the inhibition in assay [2] was 3%; in assay [3], 2%. The result in assay [5], in assay [6], in assay [7] and in assay [8] was inactive.
As to `O=C(C=Cc1ccc(Cl)c(Cl)c1)NCCCCCN1CCCC(CCCNC(=O)/C=C/c2ccccc2)C1` (stereo not given), the growth inhibition in assay [1] was 12%; in assay [4], 98% (active). Also, the results for the inhibition in assay [2] and in assay [3] were 92% (active) and -4%, respectively. The outcome in assay [5], in assay [6], in assay [7] and in assay [8] was inactive.
On to `NC(N)=Nc1nccc(NCc2ccccc2)n1`, for which the growth inhibition in assay [1] is 48%; in assay [4], 88% (active). Besides, the inhibition in assay [2] was 95% (active); in assay [3], -1%. Further, the result in assay [5], in assay [6], in assay [7] and in assay [8] was inactive.
As for `O=C(Nc1ccc(N2CCCCC2)c(Cl)c1)c1ncn[nH]1`, the growth inhibition in assay [1] and in assay [4] was 93% (active) throughout. Also, the inhibition in assay [2] is -4%; in assay [3] it was -6%. Further, the outcome in assay [5], in assay [6], in assay [7] and in assay [8] was inactive.
On to `Cc1cc(NC(=O)c2ccco2)ccc1OC1CCN(Cc2ccc(F)cc2)C1` (stereo not given), for which the figures for the growth inhibition in assay [1] and in assay [4] were 92% (active) and 96% (active), respectively. Also, the inhibition in assay [2] and in assay [3] was 5% each time. The outcome in assay [5], in assay [6], in assay [7] and in assay [8] was inactive.
`O=C(NCCCCN1CCC(c2ccc3c(c2OCCN2CCCC2=O)CCCC3)CC1)c1ccc(-c2ccc(C(F)(F)F)cc2)cc1`: the figures for the growth inhibition in assay [1] and in assay [4] were 1% and 88% (active), respectively. The inhibition in assay [2] is 56% (active); in assay [3], 1%. Besides, the outcome in assay [5], in assay [6], in assay [7] and in assay [8] was inactive.
Take `COc1ccc(CCC(C)N2C[C@@H](N)[C@H](c3cn(C)c4cnccc34)C2)cc1` (stereo not given in full): the growth inhibition is -4% in assay [1] and 98% (active) in assay [4]. The values for the inhibition in assay [2] and in assay [3] were 5% and -1%, respectively. For the same compound, the result in assay [5], in assay [6], in assay [7] and in assay [8] was inactive.
On to `CN1CCN(CC(=O)Nc2ccc(-c3csc(-c4nc5ccccc5[nH]4)c3)cc2)CC1`, for which the figures for the growth inhibition in assay [1] and in assay [4] were 46% and 99% (active), respectively. The inhibition was 6% in assay [2] and -4% in assay [3]. The outcome in assay [5], in assay [6], in assay [7] and in assay [8] was inactive.
Regarding `CCCCNCc1ccc(-c2nc(CN(C(=O)Nc3cc([N+](=O)[O-])ccc3F)C3Cc4ccccc4C3)cs2)cc1`, the growth inhibition in assay [1] is 13%; in assay [4], 87% (active). Moreover, the inhibition in assay [2] was 15%; in assay [3], -2%. The result in assay [5], in assay [6], in assay [7] and in assay [8] was inactive.
In the case of `CCCCCC(C)N=C(Nc1ccc(C#N)cc1O)Nc1ccccc1Br` (stereo not given), the growth inhibition in assay [1] was 95% (active); in assay [4], 98% (active). The inhibition in assay [2] is 2%; in assay [3], -3%. The outcome in assay [5], in assay [6], in assay [7] and in assay [8] was inactive.
Turning to `Cc1ccccc1C1CCN(C2CCC(NC(=O)/C=C/c3cc(F)ccc3C(F)(F)F)CC2)CC1` (stereo not given), the growth inhibition in assay [1] was 25%; in assay [4], 98% (active). Moreover, the inhibition in assay [2] is 90% (active); in assay [3], 2%. The result in assay [5], in assay [6], in assay [7] and in assay [8] was inactive.
As to `O=C(Nc1ccc(-c2nc3ccccc3[nH]2)cc1)c1ccc(S(=O)(=O)N2CCCCCC2)cc1`, the growth inhibition is 21% in assay [1] and 97% (active) in assay [4]. For the same compound, the values for the inhibition in assay [2] and in assay [3] were 8% and -6%, respectively. Besides, the result in assay [5], in assay [6], in assay [7] and in assay [8] was inactive.
As to `CCC(C)c1ccc(NC(=O)Nc2ccnc3ccccc23)cc1` (stereo not given), the growth inhibition in assay [1] is 42%; in assay [4], 98% (active). For the same compound, the inhibition in assay [2] is 27%; in assay [3] it was -2%. Also, the result in assay [5], in assay [6], in assay [7] and in assay [8] was inactive.

(Values after PubChem BioAssay.)
